An excerpt weighted towards active compounds, which were near 2.1% of everything screened.
Giardia kill: kills Giardia lamblia; Giardia lamblia trophozoite viability; activity change, % at 7.66 µM, hits read low; hit rate 0.15% among 340,000; AID 540267; in the data active = activity change below about -80%; inconclusive = between about -30% and that limit;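 note: parasites exposed to compound for two days anaerobically before the ATP read; % is set by controls: 0 for no effect and ±100 for the full control effect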
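Each well holds 100 Giardia trophozoites and compound. After two days (48 hrs) at 37 deg C in anaerobic conditions, ATP is quantified by luminescence.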
ClpP mod: qHTS Assay for Activators of ClpP. hit rate 1.9% among 340,000. Potency, µM (titrated, usually from 57.5 µM), without a hit: at the top dose activity change, negative = active. ATP-dependent Clp protease proteolytic subunit (Bacillus subtilis (strain 168)), P80244. purified B. subtilis ClpP, FRET peptide cleavage, 20 min; active = well fitted falling curve with a large enough effect; inconclusive = small, poorly fitted or top-dose-only effect; inactive = no such curve, though single readings can be large or run the other way; note: potency is the fitted concentration of half-maximal effect; the source files actives as falling curves though it sought activators and does not explain the sign; nearly all actives have a fitted effect of over 65% in size
Target sequence (P80244 whole entry, looked up): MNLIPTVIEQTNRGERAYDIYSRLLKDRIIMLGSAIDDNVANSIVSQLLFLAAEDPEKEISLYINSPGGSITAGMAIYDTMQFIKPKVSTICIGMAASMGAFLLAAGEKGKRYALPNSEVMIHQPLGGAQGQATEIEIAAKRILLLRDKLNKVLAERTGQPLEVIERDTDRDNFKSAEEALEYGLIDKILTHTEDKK
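Buffer: 100 mM Tris/HCl pH8, 100 mM KCl, 0.05% low protease BSA, 2.5% glycerol, 0.01% Tween-20. ClpP 10 microg/mL final; 20 min RT; delta FRET normalized to ADEP and DMSO controls.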
Mito fusion yeast: mitochondrial division inhibition or fusion activation. S. cerevisiae fusion-defective mutant growth rescue, CellTiterGlo 48 h. Potency, µM (doses to about 46.1 µM), for inactives: at the highest dose growth rescue (activation), actives largely listed as activators. hit rate 0.23% among 320,000. AID 485298; note: potency is the fitted concentration of half-maximal effect; % of control where 0% means no effect; nearly all actives have a fitted effect of over 45% in size
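Temperature-sensitive fusion-defective S. cerevisiae (e.g. fzo1-1, mgm1-5) were grown with compound in YPEG medium (3% ethanol, 3% glycerol) for 48 hours at 37C. Growth rescue was measured as viability by CellTiterGlo luminescence after 10 minutes at ambient.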
uPA generation: blocks generation of uPA at the cell surface; AID 540303; cell surface uPA generation assay, qHTS; Potency, µM (top dose mostly 38.3 µM), for the others: at the top dose activity change, negative = inhibition, most hits filed as inhibitors; hit rate 0.31% among 330,000; active = well fitted inhibition curve with a large enough effect; inconclusive = small, poorly fitted or top-dose-only effect; inactive = no such curve, though single readings can be large or run the other way; tested in mouse RAW 264.7 cells; note: potency is the fitted concentration of half-maximal effect; % is set by controls: 0 for no effect and ±100 for the full control effect; nearly all actives have a fitted effect of over 55% in size
B2AR arrestin: recruits beta-arrestin to the human beta2-adrenergic receptor. hit rate 0.02% among 330,000. beta-arrestin recruitment to beta2AR, cell-based reporter. P07550. Potency, µM (doses to about 46.1 µM), for the others: at the top dose activation, usual class: activators;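 note: potency is the fitted concentration of half-maximal effect; 0% = DMSO controls and full agonism = EC100 isoproterenol or metaproterenol; nearly all actives have a fitted effect of over 65% in size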
Target sequence (P07550 whole entry, looked up): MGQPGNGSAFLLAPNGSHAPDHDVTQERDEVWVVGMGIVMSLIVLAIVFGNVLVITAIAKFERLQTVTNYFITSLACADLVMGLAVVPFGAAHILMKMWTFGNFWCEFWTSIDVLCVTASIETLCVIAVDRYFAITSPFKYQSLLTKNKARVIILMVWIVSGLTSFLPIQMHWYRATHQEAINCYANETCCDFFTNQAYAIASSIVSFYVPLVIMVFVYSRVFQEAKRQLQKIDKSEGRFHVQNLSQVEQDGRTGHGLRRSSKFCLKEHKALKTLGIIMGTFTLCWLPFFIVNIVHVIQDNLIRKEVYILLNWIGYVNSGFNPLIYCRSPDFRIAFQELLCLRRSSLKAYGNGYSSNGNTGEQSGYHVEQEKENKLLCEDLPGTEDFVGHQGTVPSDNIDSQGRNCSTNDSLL
p53 reactivator: mutant p53 re-activation in reporter cells; H1299 p53-A138V BP100-luciferase reporter, luminescence, 24 h; Potency, µM (highest dose often 92.2 µM), for inactives: top-dose activity change, positive = activation, hits mostly activators; hit rate 0.063% among 320,000; note: potency is the fitted concentration of half-maximal effect; % of control where 0% means no effect; nearly all actives have a fitted effect of over 45% in size
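p53-null H1299 cells stably carrying temperature-sensitive p53-A138V and a BP100-luciferase reporter were pinned with compounds (4-point, 1:5 series) and held 24 hrs at 37 deg C. Luminescence was read 10 min after detection reagent.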
ClpP validation: validation of B. subtilis ClpP protease hits (inhibitors) | hit rate 40% among 470 | AID 743245 | shares compounds with ClpP mod | purified B. subtilis ClpP, FRET-FV substrate cleavage, 20 min | Potency, µM (top dose mostly 57.5 µM), without a hit: at the top dose activity change, negative = inhibition, usual class: inhibitors; note: potency is the fitted concentration of half-maximal effect; % is set by controls: 0 for no effect and ±100 for the full control effect; nearly all actives have a fitted effect of over 70% in size
* marks the source's active call; other numbers are inactive results; u = inconclusive; x = not tested or not shown. Unless noted, calls come from the whole dose curve; as a rule, active = well fitted curve in the direction sought with a large enough effect; inconclusive = small, poorly fitted or top-dose-only effect, or another doubt; inactive = no such curve, though single readings can be large; an effect the other way counts as inactive or inconclusive.

SMILES | Giardia kill | ClpP mod | Mito fusion yeast | uPA generation | B2AR arrestin | p53 reactivator | ClpP validation
Nc1ccc2oc3ccccc3c2c1 | -5 | 18µM* | 4% | -3% | 0% | u | x
CCc1ccc(CNC(=O)Cn2nc(-c3ccccc3)ccc2=O)cc1 | -2 | 4µM* | -19% | 1% | -2% | 2% | -2%
Cc1ccc(S(=O)(=O)c2nnn3c2nc(NCc2cccs2)c2sccc23)cc1C | x | -14% | x | x | x | x | x
COc1ccccc1NC(=O)C1=C(C)Nc2nc(-c3ccco3)nn2C1c1cccc(C)c1 (centres undefined) | x | 0% | x | x | x | x | x
COc1cccc(NC(=O)CN2CCN(S(=O)(=O)c3ccc(F)cc3)CC2)c1 | -4 | 0% | 3% | -4% | 0% | -4% | x
O=C(NC1CCCCC1)c1ccc2c(c1)sc1nc(-c3ccc(F)cc3)cn12 | x | 10µM* | x | x | x | x | -8%
CC(C)c1ccc(Nc2ncnc3c2c(-c2ccccc2)cn3-c2ccccc2)cc1 | x | 2.5µM* | x | x | x | x | 24µM*
O=c1cc(CN2CCCCC2)c2c(ccc3ccccc32)o1 | x | -20% | x | x | x | x | x
Cc1ccc(S(=O)(=O)c2cn(Cc3ccccc3Cl)c3ccc(F)cc3c2=O)cc1 | x | 1% | x | x | x | x | x
COC(=O)c1ccc(-n2nnc(-c3nsc(NC(=O)c4ccc(Cl)cc4)n3)c2C)cc1 | x | -3% | x | x | x | x | x
COc1ccc2nc3n(c(=O)c2c1)-c1cc2ccccc2cc1C(=O)NC3Cc1ccccc1 (centres undefined) | x | 5.6µM* | x | x | x | x | u
CCC(=O)Nc1cc2nn(-c3ccc(OC)cc3)nc2cc1C | u | 2.8µM* | 4% | u | -1% | u | 19µM*
O=C(CSc1nc2cc3ccccc3cc2[nH]1)Nc1cccc(C(F)(F)F)c1 | x | 8% | x | x | x | x | x
CCC(C)NC(=O)c1cnn2c(C)c3c(nc12)CCCC3 (centres undefined) | 9 | 10µM* | 2% | x | 0% | 8% | 22µM*
CCc1nn(CC(=O)N(CC)Cc2ccccc2)c(=O)c2cc3occc3n12 | x | -7% | x | x | x | x | x
CCOC(=O)c1ccc2c(c1)N(Cc1cccc([N+](=O)[O-])c1)C(=O)c1ccccc1S2 | x | 1% | x | x | x | x | x
CC(Oc1cccc(Cl)c1)c1ccnc2nc(/N=C/N(C)C)nn12 (centres undefined) | -15 | x | 8% | -7% | 0% | -2% | x
CCN(CC)C(=O)c1c2c(nc3ccccc13)-c1ccccc1CC2 | 8 | 8.9µM* | u | 3% | 0% | -5% | 22µM*
COC(=O)CN1C(=S)N(c2ccc(F)cc2)C(=O)C1CC(=O)Nc1ccccc1 (centres undefined) | -11 | -1% | 0% | 2% | 0% | -2% | x
Cc1ccc(C(=O)Nc2nnc(S(=O)(=O)N(C)Cc3ccc(Cl)cc3)s2)cc1 | x | -9% | x | x | x | x | x
Cc1c(C(=O)Nc2ccc(-c3nc4cc(Cl)ccc4o3)cc2)oc2ccccc12 | x | 8.9µM* | x | x | x | x | 15µM*
Nc1c(C(=O)NCc2ccco2)sc2nc(N3CCOCC3)c3c(c12)CCCC3 | 10 | u | 4% | -4% | 0% | 6% | x
CC(=O)Nc1nc(C)c(-c2csc(Nc3cccc(C(C)=O)c3)n2)s1 | 5 | -2% | -8% | 11µM* | 0% | u | x
CCCC(=O)Nc1ccc2oc(-c3ccc(OC)c(Br)c3)nc2c1 | 3 | 8.9µM* | -2% | x | 0% | 16% | 24µM*
COc1ccc2c(c1)OC(c1ccccc1)(C(F)(F)F)NC2=O (centres undefined) | -23 | 0% | 0% | 10% | 0% | -13% | x
SMILES | Giardia kill | ClpP mod | Mito fusion yeast | uPA generation | B2AR arrestin | p53 reactivator | ClpP validation
O=C1Nc2ccc(Cl)cc2C12Nc1ccccc1-c1nnc(SCc3ccccc3F)nc1O2 (centres undefined) | -4 | 53% | 4% | 3% | 9% | 28% | x
CCN(CC)C(=O)CSc1nc2cc3c(cc2c(=O)n1Cc1ccc(C(=O)NCCc2ccc(OC)c(OC)c2)cc1)OCO3 | x | -1% | x | x | x | x | x
O=C(Nc1ccc(C(=O)N2CCCC2)cc1)c1ccccc1Br | 8 | -2% | -1% | 17% | 0% | -3% | x
COc1cc(NC(=O)c2c(C)oc3ncnc(N4CCCCC4)c23)cc(OC)c1 | x | -3% | x | x | x | x | x
COc1ccc(C(C(=O)NC2CCCC2)N(C(=O)c2ccco2)c2cc3c(cc2C(C)=O)OCO3)cc1 (centres undefined) | 16 | 3.2µM* | 3% | 3% | 0% | -8% | 0%
CCc1ccc(CNC(=O)Cn2nc(C)c3nn(-c4ccc(Cl)cc4)c(C)c3c2=O)cc1 | x | -3% | x | x | x | x | x
COc1ccc(-c2[nH]c(-c3ccc(C)cc3)nc2SCC(=O)NC2CCCC2)cc1 | -1 | 4% | u | -14% | 2% | -7% | x
Cc1cc(C)c(Cn2c3ccccc3c3cnn(CC(=O)N4CCCCCC4)c(=O)c32)c(C)c1 | x | -4% | x | x | x | x | x
COC(=O)c1ccc(NC(=O)CCc2c(C)nc3ncnn3c2C)cc1 | 26 | -2% | 0% | -3% | -1% | 6% | x
Clc1ccc(-c2nc(-c3ccccn3)no2)cc1Cl | u | -17% | 0% | -21% | 0% | u | x
Cc1ccc([N+](=O)[O-])cc1NC(=O)c1ccc2c(c1)OCO2 | 3 | x | 5% | 1% | 0% | 3% | x
Nc1ccc(-c2nc3ccc([N+](=O)[O-])cc3[nH]2)cc1 | 7 | -1% | 1% | -3% | -2% | u | x
CCCCCCn1c(SCCCC)nc2c1c(=O)[nH]c(=O)n2C | -6 | 2% | 24% | 2% | 0% | -1% | x
c1ccc(-c2ccc(-c3csnn3)cc2)cc1 | 10 | 88% | 0% | -1% | 0% | 16% | -1%
CCC(=O)n1nc(-c2ccccc2)nc1NCc1ccccc1 | -15 | 38% | -5% | 1% | 0% | u | 6%
COc1ccc(C(=O)N2CCCc3ccccc32)cc1 | 1 | -3% | -3% | x | 0% | 26% | x
CCOC(=O)c1c(NC(=O)c2ccc(S(=O)(=O)N3CCC(C)CC3)cc2)sc2c1CCN(C)C2 | x | 79% | x | x | x | x | u
CCc1nn2c(-c3ccccc3OC)ccnc2c1-c1ccc(F)cc1 | x | -2% | x | x | x | x | x
COc1cccc(-c2cn3c(n2)sc2cc(C(=O)NC4CCCCC4)ccc23)c1 | x | u | x | x | x | x | 24µM*
